# About 30 (0.1%) of roughly 23,000 compounds showed an effect of 50% or more. What follows is part of a selection rich in strong results, with near analogues and random picks from the rest. Measured potencies and affinities stand elsewhere.
# Tested on: Pseudomonas aeruginosa
# Details: Concentration 32 ug.mL-1; ASSAY_TEST Inhibition of Bacterial Growth; detection method Absorption (OD600); MEDIA CAMHB; plate type 384well; NBS; CORNING #3640; time 18 hr
row,SMILES,Inhibition [%]
1,N=C(Nc1ccccc1Cl)c1cscn1,77.11
2,N=C(Nc1ccccc1)c1cscn1,1.73
3,CCc1ccc(Nc2nc(N)c(-c3nc4ccccc4c(=O)n3-c3ccccc3)s2)cc1,12.66
